Laboratory results published in PubChem BioAssay.
Calls of active or inactive are those of the source.

Experiments:
[1] = test system: Plasmodium falciparum Sir2 (PF13_0152, Sir2A); experiment: pfSir2 binders on small-molecule microarrays, primary screen, biochemical, small-molecule microarray, 635 nm fluorescence (AID 1098); details: small-molecule microarray binding, fluorescence 635 nm; higher = more signal;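 note: score merges spot fluorescence intensity with its signal-to-noise ratio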
[2] = small-molecule microarray binders of probe aDKK1, primary screen, biochemical, biotinylated probe, 635/667 nm fluorescence (AID 1099); details: higher = more signal;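 note: score merges 667nm spot fluorescence with signal to noise across triplicate slides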
[3] = small-molecule microarray binders of probe aCHRDL2, primary screen, biochemical, biotinylated probe, 635/667 nm fluorescence (AID 1100); details: higher = more signal
[4] = splicing luciferase reporter signal modulators, primary screen, spliceosome inhibition project, cell-based, HEK293, splice +/- reporter (AID 1101); details: luminescence, 24 h, higher = more signal, called active from +8 up or from −8 down;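 note: HEK293 cells carrying a splicing-competent luciferase reporter gene; test concentration not given here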
[5] = molecular target: Fibroblast growth factor 10 (Homo sapiens) (UniProt O15520); experiment: FGF10 binders on small-molecule microarrays, primary screen, biochemical, small-molecule microarray, 635 nm fluorescence (AID 1102); details: FGF10 binding, fluorescence 635 nm, higher = more signal
Fibroblast growth factor 10 (Homo sapiens), sequence (O15520 whole entry, looked up): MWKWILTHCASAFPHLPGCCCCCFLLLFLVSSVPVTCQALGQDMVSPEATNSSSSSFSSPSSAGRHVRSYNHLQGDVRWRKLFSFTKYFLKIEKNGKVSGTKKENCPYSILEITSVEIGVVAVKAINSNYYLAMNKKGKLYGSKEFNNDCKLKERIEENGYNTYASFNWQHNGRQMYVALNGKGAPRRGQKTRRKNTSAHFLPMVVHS

[6] = test system: glycogen synthase kinase-3 (GSK3A per assay name; protocol says GSK3B); experiment: GSK3 binders on small-molecule microarrays, primary screen, biochemical, small-molecule microarray, 635 nm fluorescence, GSK3A (AID 1103); details: small-molecule microarray binding, fluorescence 635 nm; higher = more signal; note: the record names both GSK3A and GSK3B
[7] = molecular target: Epidermal growth factor receptor (Homo sapiens) (UniProt P00533); experiment: EGFR binders on small-molecule microarrays, primary screen, biochemical, small-molecule microarray, 635 nm fluorescence (AID 1104); details: EGFR binding, higher = more signal;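 note: score merges 667 nm emission intensity with spot signal to noise over triplicate slides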
Epidermal growth factor receptor (Homo sapiens), sequence (P00533 whole entry, looked up): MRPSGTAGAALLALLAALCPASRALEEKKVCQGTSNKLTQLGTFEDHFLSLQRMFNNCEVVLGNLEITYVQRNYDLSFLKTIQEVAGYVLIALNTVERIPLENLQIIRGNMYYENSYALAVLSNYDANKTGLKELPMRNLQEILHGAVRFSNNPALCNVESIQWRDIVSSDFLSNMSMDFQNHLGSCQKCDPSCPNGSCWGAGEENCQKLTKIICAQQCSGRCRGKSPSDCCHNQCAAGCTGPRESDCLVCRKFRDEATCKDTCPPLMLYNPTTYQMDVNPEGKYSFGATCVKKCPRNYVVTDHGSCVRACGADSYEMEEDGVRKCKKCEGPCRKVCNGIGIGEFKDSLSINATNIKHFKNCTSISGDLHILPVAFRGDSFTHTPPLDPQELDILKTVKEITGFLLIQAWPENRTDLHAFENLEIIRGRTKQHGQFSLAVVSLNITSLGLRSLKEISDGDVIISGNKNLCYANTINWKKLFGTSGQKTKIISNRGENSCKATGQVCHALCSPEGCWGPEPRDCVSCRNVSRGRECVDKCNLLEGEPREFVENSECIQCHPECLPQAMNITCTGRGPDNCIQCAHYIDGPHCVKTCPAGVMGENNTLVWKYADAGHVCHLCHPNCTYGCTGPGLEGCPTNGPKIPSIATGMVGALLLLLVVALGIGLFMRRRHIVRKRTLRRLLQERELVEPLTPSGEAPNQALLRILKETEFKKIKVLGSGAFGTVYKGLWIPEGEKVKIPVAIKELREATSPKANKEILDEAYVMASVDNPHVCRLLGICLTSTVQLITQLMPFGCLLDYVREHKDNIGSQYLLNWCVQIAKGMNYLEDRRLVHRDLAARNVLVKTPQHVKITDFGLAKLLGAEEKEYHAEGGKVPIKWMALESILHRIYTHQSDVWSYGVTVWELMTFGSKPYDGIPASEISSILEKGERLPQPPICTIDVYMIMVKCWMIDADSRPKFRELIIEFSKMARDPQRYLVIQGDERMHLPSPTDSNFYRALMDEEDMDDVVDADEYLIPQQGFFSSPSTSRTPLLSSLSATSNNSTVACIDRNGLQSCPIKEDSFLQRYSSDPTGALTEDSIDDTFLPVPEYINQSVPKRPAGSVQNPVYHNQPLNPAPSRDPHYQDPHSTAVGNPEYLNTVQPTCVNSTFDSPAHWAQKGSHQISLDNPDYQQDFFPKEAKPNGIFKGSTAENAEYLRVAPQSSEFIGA

[8] = molecular target: Follistatin-related protein 3 (Homo sapiens) (UniProt O95633); experiment: FSTL3 binders on small-molecule microarrays, primary screen, biochemical, small-molecule microarray, 635 nm fluorescence (AID 1105); details: FSTL3 binding, higher = more signal;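 note: score merges emission near 667 nm and signal to noise per printed spot across three slides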
Follistatin-related protein 3 (Homo sapiens), sequence (O95633 whole entry, looked up): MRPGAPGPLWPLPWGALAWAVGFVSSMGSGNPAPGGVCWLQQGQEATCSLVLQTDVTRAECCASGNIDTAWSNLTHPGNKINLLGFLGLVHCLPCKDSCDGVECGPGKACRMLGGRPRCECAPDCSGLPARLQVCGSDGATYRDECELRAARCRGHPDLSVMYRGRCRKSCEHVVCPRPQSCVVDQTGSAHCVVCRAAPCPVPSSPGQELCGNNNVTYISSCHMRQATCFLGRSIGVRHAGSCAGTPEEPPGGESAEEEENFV

[9] = molecular target: Dickkopf-related protein 1 (Homo sapiens) (UniProt O94907); experiment: DKK1 binders on small-molecule microarrays, primary screen, biochemical, small-molecule microarray, 635 nm fluorescence scan (AID 1106); details: DKK1 binding, higher = more signal;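 note: score merges emission near 667 nm with signal to noise over three replicate slides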
Dickkopf-related protein 1 (Homo sapiens), sequence (O94907 whole entry, looked up): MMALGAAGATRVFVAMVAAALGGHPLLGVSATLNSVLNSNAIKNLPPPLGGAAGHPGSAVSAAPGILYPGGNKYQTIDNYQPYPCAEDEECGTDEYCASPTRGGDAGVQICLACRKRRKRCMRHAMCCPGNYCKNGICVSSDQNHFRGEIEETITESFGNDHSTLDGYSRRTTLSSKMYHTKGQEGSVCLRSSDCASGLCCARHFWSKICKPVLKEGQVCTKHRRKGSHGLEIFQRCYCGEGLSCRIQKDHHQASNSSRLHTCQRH

[10] = test system: Inhibin beta A chain (activin A); experiment: INHBA (activin A) binders on microarrays, primary screen, biochemical, small-molecule microarray, 635 nm fluorescence scan (AID 1107); details: small-molecule microarray binding, higher = more signal;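 note: mouse activin A protein probed at 4.33 µg/mL on printed slides; score merges bound-protein fluorescence near 667 nm with spot signal-to-noise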
[11] = test system: Human papillomavirus type 1a protein E7 (residues 44-93); experiment: HPV1a E7 fragment binders on microarrays, primary screen, biochemical, small-molecule microarray, residues 44-93, 635 nm fluorescence (AID 1108); details: small-molecule microarray binding, fluorescence 635 nm; higher = more signal;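 note: E7 fragment applied at 1 µg/mL in TBST for 1 h at 4 C; score combines spot fluorescence with its signal to noise ratio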
[12] = modulators of HCV replicon luciferase signal, primary screen, HCV replication inhibitor project, Huh7 cells, luciferase reporter (AID 1109); details: 48 h, higher = more signal;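 note: huh7 hepatoma cells harbouring a luciferase neomycin HCV replicon reporter; luciferase luminescence as measure of HCV replicon replication; test concentration not given here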
[13] = molecular target: Left-right determination factor 2 (Homo sapiens) (UniProt O00292); experiment: LEFTY2 binders on small-molecule microarrays, primary screen, biochemical, small-molecule microarray, 635 nm fluorescence scan (AID 1110); details: LEFTY2 binding, higher = more signal
Left-right determination factor 2 (Homo sapiens), sequence (O00292 whole entry, looked up): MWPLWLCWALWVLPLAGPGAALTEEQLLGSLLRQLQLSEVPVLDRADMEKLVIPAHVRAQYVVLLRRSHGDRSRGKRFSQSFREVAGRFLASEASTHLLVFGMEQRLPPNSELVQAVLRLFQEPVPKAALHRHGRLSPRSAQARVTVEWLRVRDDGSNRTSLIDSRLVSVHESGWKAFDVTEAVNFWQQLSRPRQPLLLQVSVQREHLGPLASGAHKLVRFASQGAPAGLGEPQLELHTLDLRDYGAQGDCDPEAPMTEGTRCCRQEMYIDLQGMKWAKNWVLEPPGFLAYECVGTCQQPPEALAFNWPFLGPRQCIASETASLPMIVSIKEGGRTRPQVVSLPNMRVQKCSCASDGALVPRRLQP

[14] = molecular target: Calmodulin-1 (Homo sapiens) (UniProt P0DP23); experiment: CALM1 binders on microarrays, EGTA buffer, profiling panel, biochemical, small-molecule microarray, Cy5-labelled CALM1 (AID 1111); details: Cy5-CALM1 binding fluorescence, higher = more signal;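 note: labelled calmodulin applied in Tris saline Tween buffer holding calcium plus EGTA and DTT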
[15] = molecular target: Calmodulin-1 (Homo sapiens) (UniProt P0DP23); experiment: calcium-bound CALM1 binders on microarrays, profiling panel, artefact control for SMM control-protein annotation, biochemical, small-molecule microarray, Cy5-labelled CALM1, plus calcium (AID 1112); details: Cy5-CALM1 binding fluorescence, higher = more signal;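 note: score merges spot fluorescence with signal to noise from triplicate slides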
[16] = small-molecule microarray binders of probe aWnt5a, primary screen, biochemical, biotinylated probe, 635/667 nm fluorescence (AID 1113); details: higher = more signal;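 note: score merges 667 nm fluorescence intensity with signal-to-noise per printed feature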
[17] = small-molecule microarray binders of probe aShh, primary screen, biochemical, biotinylated probe, 635/667 nm fluorescence (AID 1114); details: higher = more signal;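 note: probe is biotin-labelled aShh protein from a stem cell growth factor screen; measures binding of labelled protein to compounds printed on the slide; score merges feature fluorescence at 667 nm with signal-to-noise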
[18] = small-molecule microarray binders of probe aNog, primary screen, biochemical, biotinylated probe, 635/667 nm fluorescence (AID 1115); details: higher = more signal;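 note: probe is biotinylated aNog protein used at 0.15 µg/mL for 1 h at 4 C; z-score combines 667 nm fluorescence of each spot with its signal to noise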
[19] = molecular target: Torsin-1A-interacting protein 1 (Homo sapiens) (UniProt Q5JTV8); experiment: LAP1 binders from COS7 cell lysate, primary screen, small-molecule microarray, 635/667 nm fluorescence (AID 1116); details: COS7-hLAP1 lysate binding, 635 nm fluorescence, higher = more signal
Torsin-1A-interacting protein 1 (Homo sapiens), sequence (Q5JTV8 whole entry, looked up): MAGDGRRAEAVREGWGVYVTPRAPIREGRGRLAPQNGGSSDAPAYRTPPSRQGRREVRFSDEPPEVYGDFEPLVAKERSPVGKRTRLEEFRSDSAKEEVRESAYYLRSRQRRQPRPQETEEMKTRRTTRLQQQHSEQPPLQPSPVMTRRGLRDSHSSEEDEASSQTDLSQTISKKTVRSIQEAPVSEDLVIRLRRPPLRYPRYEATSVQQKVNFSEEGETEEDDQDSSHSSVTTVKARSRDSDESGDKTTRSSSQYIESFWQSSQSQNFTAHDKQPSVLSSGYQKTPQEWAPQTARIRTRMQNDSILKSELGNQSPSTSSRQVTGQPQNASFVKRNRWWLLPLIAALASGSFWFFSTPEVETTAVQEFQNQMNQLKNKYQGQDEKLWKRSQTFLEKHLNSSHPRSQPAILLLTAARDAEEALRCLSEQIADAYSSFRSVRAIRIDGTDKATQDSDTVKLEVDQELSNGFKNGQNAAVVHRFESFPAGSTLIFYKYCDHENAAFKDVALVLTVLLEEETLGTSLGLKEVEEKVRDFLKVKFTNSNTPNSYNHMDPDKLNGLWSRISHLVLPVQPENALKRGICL

[20] = molecular target: Alpha-bungarotoxin (Bungarus multicinctus) (UniProt P60615); experiment: alpha-bungarotoxin binders on microarray, profiling panel, artefact control for SMM control protein annotation, biochemical, small-molecule microarray, Alexa647 label, 635/667 nm fluorescence (AID 1117); details: alpha-BTX-A647 binding fluorescence, higher = more signal
Alpha-bungarotoxin (Bungarus multicinctus), sequence (P60615 whole entry, looked up): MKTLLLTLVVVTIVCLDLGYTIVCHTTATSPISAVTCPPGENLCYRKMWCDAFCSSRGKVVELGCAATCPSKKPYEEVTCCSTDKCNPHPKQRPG

Row | Compound | composite z-score [1] | composite z-score [2] | composite z-score [3] | z-score [4] | composite z-score [5] | composite z-score [6] | composite z-score [7] | composite z-score [8] | composite z-score [9] | composite z-score [10] | composite z-score [11] | z-score [12] | composite z-score [13] | composite z-score [14] | composite z-score [15] | composite z-score [16] | composite z-score [17] | composite z-score [18] | composite z-score [19] | composite z-score [20]
1 | COC(=O)[C@]1(Cc2ccccc2N=[N+]=[N-])N=C(c2ccc(OCCCO)cc2)O[C@@H]1c1ccccc1 | 1.12 | 0.974 | 1.12 | 9.3 (active) | -0.261 | 0.196 | -0.355 | -0.105 | -0.932 | 0.897 | -0.296 | -3.3 | -0.96 | 0.279 | 0.41 | 0.0831 | -0.111 | 0.534 | 0.738 | 0.41
2 | CN1C(=O)C2C=CC(C(O)C3CCCCC3)N(N(c3ccccc3)c3ccccc3)C2C1=O (stereo not given) | -0.941 | 0.993 | 0.895 | 1.12 (inactive) | 0.189 | -1.14 | -1.34 | -1.14 | -1.28 | 1.48 | -1.93 | -0.15 | -0.939 | 0.142 | 0.405 | 0.204 | 0.117 | 0.0294 | 0.0416 | -0.232
3 | COc1ccc([Si](C)(C)[C@@H]2[C@@H](CCO)O[C@]3(C(=O)N(Cc4ccccc4)c4ccc(N5CCCCC5=O)cc43)[C@H]2C)cc1 | 0.883 | -0.107 | -0.0137 | -4.14 (inactive) | 0.959 | 1.1 | 0.197 | 0.962 | 0.218 | 0.796 | 1.4 | -5.21 | 0.489 | 0.972 | 0.0653 | -0.122 | -0.2 | -0.352 | 0.678 | 1.08
4 | C=CC[C@]1(C(=O)NCC(O)CO)N=C(c2ccc(OCCCO)cc2)O[C@H]1c1ccccc1N=[N+]=[N-] (stereo not given in full) | 0.939 | 0.731 | 1.28 | -0.789 (inactive) | 0.258 | -0.216 | -0.0496 | -0.291 | -0.379 | 1.42 | 1.14 | -0.0862 | -0.571 | 1.64 | 0.479 | 0.106 | 1.09 | 1.68 | 2.75 | -0.0575
5 | O=C1OCC=C[C@H]2OC34C=CCN(CCN5CCOCC5)C(=O)[C@H]3N(CCCCCO)C(=O)[C@@H]4[C@@H]12 (stereo not given in full) | 1.35 | -0.284 | -0.227 | 0.636 (inactive) | -0.736 | -0.0692 | -0.411 | -0.412 | -0.24 | 0.77 | -1.19 | 0.557 | -0.258 | -0.234 | -0.953 | -0.178 | -0.223 | -0.278 | -0.607 | 0.396
6 | CC(C)(C)OC(=O)CC[C@]1(C(=O)O)COC(c2ccc(OCCCO)cc2)=N1 | 0.337 | 0.768 | 0.553 | 0.14 (inactive) | -0.577 | -0.69 | -0.609 | -1.2 | -1.51 | 0.469 | 0.191 | 0.0847 | -0.225 | 0.155 | 0.568 | 0.105 | 0.0326 | 0.609 | 0.672 | -0.582
7 | O=C1C2C=CC(C(O)c3ccc(Br)cc3)N(Nc3ccccc3)C2C(=O)N1c1ccccc1 (stereo not given) | 0.489 | -0.0556 | 0.504 | 1.34 (inactive) | 0.295 | 0.435 | 0.181 | 0.429 | -0.25 | 1.23 | 0.699 | 0.393 | -0.853 | 0.863 | 0.29 | 0.0151 | 0.389 | 1.26 | 0.661 | 1.2
8 | COc1ccc(C(=O)Nc2ccc3c(c2)[C@]2(O[C@@H](CCO)[C@H]([Si](C)(C)c4ccc(OC)cc4)[C@H]2C)C(=O)N3Cc2ccccc2)cc1 | 0.663 | -0.0183 | -0.0221 | -3.4 (inactive) | 0.572 | 0.3 | 0.349 | 0.393 | 0.359 | 1.11 | 0.958 | -5.23 | 0.793 | 0.475 | 0.57 | -0.13 | 0.0062 | -0.295 | 0.422 | 0.375
9 | CC(C)[Si](C#C[Si](C(C)C)(C(C)C)C(C)C)(O[C@H](C)c1cn(Cc2cccc(Cl)c2)nn1)C(C)C | 0.259 | -0.493 | -0.578 | -0.589 (inactive) | 0.539 | 1.14 | 0.863 | 0.433 | 0.459 | -0.33 | 0.953 | -0.266 | 0.499 | 1.01 | 0.506 | -0.253 | -0.243 | -0.175 | 0.0392 | 1.03
10 | O=C1O[C@H](c2ccccc2)[C@H](c2ccccc2)N2[C@H]1[C@@H](C(=O)N1CCCCCCC1)[C@]1(C(=O)Nc3ccc(C#CCCO)cc31)[C@H]2c1ccc(OCCO)cc1 | 2.14 | 2.78 | 1.42 | -0.302 (inactive) | 1.65 | 1.45 | 1.89 | 1.66 | 2.65 | 1.9 | 1.62 | -1.64 | 1.72 | 3.04 | 1.63 | 1.65 | 2.49 | 3.39 | 5.44 | 4.88
11 | CN(C)C(=O)[C@@]1(Cc2ccccc2N=[N+]=[N-])N=C(c2ccc(OCCCO)cc2)O[C@H]1c1ccccc1N=[N+]=[N-] | 0.974 | 1.19 | 0.7 | -0.167 (inactive) | 0.817 | 1.29 | 0.284 | 0.347 | 0.0393 | 1.28 | 1.41 | -2.28 | -0.121 | 1.43 | 0.859 | -0.0403 | 0.108 | 0.566 | 1.29 | 1.6
12 | COCCCNC(=O)[C@@]1(C)c2ccccc2C(=O)N(c2ccc(C)cn2)[C@H]1c1ccc(CO)cc1 | 0.963 | -0.748 | -0.75 | 0.532 (inactive) | -1.15 | -0.799 | -0.626 | -0.551 | -0.813 | 0.534 | -0.588 | -0.0063 | -0.877 | -0.949 | -1.12 | -0.172 | 0.283 | -0.911 | 1.69 | -1.65
13 | CC(C)N1C(=O)c2ccccc2[C@](C)(C(=O)O)[C@@H]1c1ccc(CO)cc1 | 0.738 | 0.326 | 0.855 | 0.591 (inactive) | -0.756 | -1.23 | -1.35 | -0.638 | -1.06 | 0.532 | -0.113 | -0.169 | -1.23 | -0.198 | 0.531 | -0.143 | 0.133 | 0.338 | 0.274 | 0.468
14 | CC(C)CCC[C@@H](C)[C@H]1CC[C@@]2(C)C3=C(CC[C@]12C)[C@@]1(C)CC[C@H](OC(=O)C(C)(C)C)C(C)(C)C1CC3 (stereo not given in full) | -0.0682 | -0.291 | -0.636 | -2.09 (inactive) | 0.897 | 0.465 | 0.837 | 0.619 | 0.683 | -0.312 | 0.506 | -0.435 | 0.502 | 0.0548 | -0.718 | -0.0792 | -0.134 | -0.705 | -0.0812 | 0.448
15 | O=C1NC(=O)C2C1C=CC(C(O)CCc1ccccc1)N2Nc1ccccn1 (stereo not given) | 0.539 | 0.673 | 0.778 | -0.735 (inactive) | 0.165 | 0.44 | 0.261 | 0.155 | 0.156 | 0.584 | -0.574 | 0.204 | -0.0953 | 0.901 | 0.569 | -0.0445 | -0.262 | -0.279 | 2.33 | 0.67
